Reference: PubChem BioAssay (Tox21)
Active and inactive are the calls of the source. Entries that show only a call come without a potency. The call rests on the fitted dose curve.

These compounds were tested against Gonadotropin-releasing hormone receptor (Homo sapiens) (UniProt P30968) (assay: Human gonadotropin-releasing hormone receptor (GnRHR) small molecule agonists, calcium flux assay in GnRHR-HEK293 cells (AID 1920063; further: nearly all actives have a fitted effect of over 35% in size)). Details: calcium flux fluorescence, agonist mode; series mostly up to 57.6 µM.
Sequence of Gonadotropin-releasing hormone receptor (Homo sapiens) (P30968 whole entry, looked up): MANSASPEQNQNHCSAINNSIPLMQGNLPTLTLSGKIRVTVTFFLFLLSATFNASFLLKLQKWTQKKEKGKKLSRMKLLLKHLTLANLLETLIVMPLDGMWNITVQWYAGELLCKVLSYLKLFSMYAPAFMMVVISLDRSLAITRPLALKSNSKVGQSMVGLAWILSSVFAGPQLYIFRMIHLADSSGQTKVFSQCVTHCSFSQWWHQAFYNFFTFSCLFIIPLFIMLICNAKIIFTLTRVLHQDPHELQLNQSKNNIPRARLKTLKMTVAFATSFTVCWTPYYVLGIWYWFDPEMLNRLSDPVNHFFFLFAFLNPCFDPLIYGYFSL
Excerpt: National Center for Advancing Translational Sciences [NCATS]
Division of Preclinical Innovation [DPI]
U.S. Environmental Protection Agency [EPA]
National Institutes of Environmental Health Sciences [NIEHS]
National Toxicology Program [NTP]
U.S. Food and Drug Administration [FDA]
Gonadotropin-releasing hormone receptor (GnRHR) is a G-protein-coupled receptor (GPCR) and acts (through phospholipase C) to increase intracellular inositol trisphosphate and then release intracellular calcium stores. Cell-based GnRHR-Hek293 calcium influx assay is using HEK293 cells that have been genetically engineered to express the human GnRHR, which activity can be measured by calcium signaling. A compound/drug can activate (agonist) GnRHR that can be monitored by levels of intracellular calcium.
GnRHR-HEK293 cells developed by Codex Corp contain human GnRHR reporter gene, which was stably integrated into HEK 293 cells. The compound activation can be detected by fluorescence intensity via calcium flux assay. This cell line has been used to screen the Tox21 10K compound library to identify GnRHR agonists.
GnRHR-Hek293 cells were dispensed at 1500cells/4uL/well in 1536-well black wall/clear bottom plates using a multidrop dispenser. After the assay plates were incubated at a 37 C/5% CO2 incubator for 18 hours, 4 uL of Calcium Dye Solution was added to each well. The plates were incubated at 37 C for 1 hour. For agonist mode, 23 nL of compounds dissolved in DMSO, positive controls or DMSO only was transferred to the assay plate by a pin tool station. The fluorescence intensity in the plates was measured using FDSS 7000EX kinetic plate reader with a filter set of Ex/Em=480/540 for 3 min at 1 sec intervals. Each test compound was measured at 15 concentrations and in triplicates.
Potency means the concentration at half of the fitted maximal effect.

Row | Compound | Potency
1 | CCCC(C)(COC(N)=O)COC(N)=O | inactive
2 | O=C(CCl)c1ccccc1 | inactive
3 | Cc1cccc([N+](=O)[O-])c1 | inactive
4 | O=C1C2(Cl)C3(Cl)C4(Cl)C(Cl)(Cl)C5(Cl)C3(Cl)C1(Cl)C5(Cl)C24Cl (stereo not given) | 38.3 µM (active)
5 | c1cc2c(c(N3CCNCC3)c1)OCCO2 | inactive
6 | CCCCCCCC[N+](C)(CCCCCCCC)CCCCCCCC | inactive
7 | ClCC(Br)CBr (stereo not given) | inactive
8 | Oc1c(Cl)c(Cl)c(Cl)c(Cl)c1Cl | inactive
9 | O=C(O)c1cc(Oc2ccc(C(F)(F)F)cc2Cl)ccc1[N+](=O)[O-] | inactive
10 | CNC(=O)O/N=C/C(C)(C)S(C)(=O)=O | inactive
11 | OC(Cc1ccccc1Cl)(Cn1cncn1)C1(Cl)CC1 (stereo not given) | inactive
12 | O=NN1CCOCC1 | inactive
13 | CN(C)P(=O)(N(C)C)N(C)C | inactive
14 | CCOCN(C(=O)CCl)c1c(C)cccc1CC | inactive
15 | Nc1ccccc1C(=O)OCCc1ccccc1 | inactive
16 | Cc1ccc2cc(C)ccc2c1 | inactive
17 | Cn1cc[n+](C)c1 (tested in a mixture with another compound) | inactive
18 | NN=C(N)N | inactive
19 | O=P(O)(Oc1ccccc1)Oc1ccccc1 | inactive
20 | C=CC(=O)OCC(CC)CCCC (stereo not given) | inactive

Row | Compound | Potency
21 | O=Cc1ccccc1 | inactive
22 | CCSC(=O)N1CCCCCC1 | inactive
23 | CCOP(=O)(OCC)OP(=O)(OCC)OCC | inactive
24 | CON(C)C(=O)Nc1ccc(Cl)cc1 | inactive
25 | C[C@]12CC[C@H]3[C@@H](CC=C4C[C@@H](O)CC[C@@]43C)[C@@H]1CC[C@@H]2O | inactive
26 | CCC1(c2ccccc2)CCC(=O)NC1=O (stereo not given) | inactive
27 | Oc1cc(Cl)ccc1Oc1ccc(Cl)cc1Cl | inactive
28 | CCc1cccc(CC)c1N(COC)C(=O)CCl | inactive
29 | O=[N+]([O-])CCO | inactive
30 | COP(N)(=O)SC (stereo not given) | inactive
31 | CC(=O)O | inactive
32 | CCN(CC)CCN1C(=O)CN=C(c2ccccc2F)c2cc(Cl)ccc21 | inactive
33 | CCCCCCOC(=O)c1ccccc1C(=O)OCCCCCC | inactive
34 | OCC1CO1 (stereo not given) | inactive
35 | CCOC(=O)c1ccccc1S(=O)(=O)NC(=O)Nc1nc(Cl)cc(OC)n1 | inactive
36 | Cc1coc2c1CCC(C)C2 (stereo not given) | inactive
37 | COc1cc(OC)nc(Oc2cccc(Oc3nc(OC)cc(OC)n3)c2C(=O)O)n1 | inactive
38 | CCOC(=O)Nc1cccc(OC(=O)Nc2ccccc2)c1 | inactive
39 | CCCCCBr | inactive
40 | CN(C)CCc1c[nH]c2cccc(OP(=O)(O)O)c12 | inactive
